System: Vero E6 infected with SARS-CoV-2
Assay: inhibition of SARS-CoV-2 cytopathic effect; higher = more antiviral protection, active = above 15
Conditions: 48 h

Measured: inhibition of SARS-CoV-2 cytopathic effect

CCc1nc(C(N)=O)c(Nc2ccc(N3CCC(N4CCN(C)CC4)CC3)c(OC)c2)nc1NC1CCOCC1 [gilteritinib]
inactive: 1 nM 0.28% | 8.33 nM 0.02% | 100 nM -2.49% | 833.33 nM -0.11% | 10000 nM 10.3%

CCCCCCCCC(=O)N[C@H](CN1CCCC1)[C@H](O)c1ccc2c(c1)OCCO2
inactive: 1 nM 3.01% | 8.33 nM 0.25% | 100 nM 2.54% | 833.33 nM 1.06% | 10000 nM 9.9%

CC(C)(C)C(=O)OCOP(=O)(COCCn1cnc2c(N)ncnc21)OCOC(=O)C(C)(C)C [adefovir-dipivoxil]
inactive: 1 nM 2.79% | 8.33 nM 1.23% | 100 nM -0.37% | 833.33 nM -2.27% | 10000 nM -3.69%

O=C(N/N=C/c1ccc(O)c(O)c1)c1cc2ccccc2cc1O [dynasore]
inactive: 1 nM -1.99% | 8.33 nM 1.05% | 100 nM -1.82% | 833.33 nM -0.26% | 10000 nM 0.04%

C#Cc1cncc([C@@H]2CCCN2C)c1 [altinicline]
inactive: 1 nM -3.46% | 8.33 nM -2.16% | 100 nM -1.9% | 833.33 nM -2.32% | 10000 nM 0.92%

COCCCC/C(=N\OCCN)c1ccc(C(F)(F)F)cc1 [fluvoxamine]
inactive: 1 nM 6.3% | 8.33 nM 3.03% | 100 nM -1.16% | 833.33 nM -0.69% | 10000 nM -6.73%

CCc1cccc(N(C)C(=N)Nc2cccc3ccccc23)c1 [aptiganel]
inactive: 1 nM 1.52% | 8.33 nM 1.91% | 100 nM 1.39% | 833.33 nM -2.33% | 10000 nM -4.82%
